In PubChem BioAssay (NCATS):
Results filed as inconclusive are left out. A call without a number means that no potency is given here. Unmarked numbers belong to inactive results. Calls of active or inactive are those of the source. Calls come from the whole dose curve; as a rule, active = well fitted curve in the direction sought with a large enough effect; inconclusive = small, poorly fitted or top-dose-only effect, or another doubt; inactive = no such curve, though single readings can be large; an effect the other way counts as inactive or inconclusive.

What was measured:
[1] = P-glycoprotein substrates identified in KB-8-5-11 adenocarcinoma cell line, qHTS therapeutic library screen (AID 1346987); details: KB-8-5-11 (P-gp overexpressing) viability, CellTiter-Glo, 72 h; series mostly up to 44.5 µM; note: nearly all actives have a fitted effect of over 65% in size
In short: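 In this qHTS, P-gp-rich KB-8-5-11 cells received library compounds across a concentration range. Viability was quantified by luminescence after 72 h at 37 degree C.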

[2] = NS1 protein of Zika virus - qHTS assay to identify small molecule inhibitors in human HEK 293 cells (AID 1347053); details: HEK293 ZIKV MR766 infection, NS1 TR-FRET, 24 h; series mostly up to 46.1 µM; note: nearly all actives have a fitted effect of over 55% in size
In short: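 TR-FRET signal from two anti-ZIKV NS1 antibodies quantified NS1 in HEK 293 cells 24 h after MR766 infection at MOI = 0.5; compounds were added 1 h before virus. Uninfected cells and infected cells defined the NS1 normalization range.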

[3] = qHTS of pediatric cancer cell lines to identify multiple opportunities for drug repurposing: Primary screen for TC32 cells (AID 1347089); details: TC32 Ewing sarcoma viability, CellTiter-Glo luminescence, 48 h; series mostly up to 45.8 µM; note: nearly all actives have a fitted effect of over 60% in size
In short: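 TC32 cells, 500-1,000/well in growth medium, compound-treated 48 h at 37 °C; viability from CellTiter-Glo luminescence. Primary screen: MIPE 11-point (0.78 nM–46 µM final), NPC 8-point (0.59 nM–46 µM final); confirmatory at 11-point dilutions.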

[4] = qHTS of pediatric cancer cell lines to identify multiple opportunities for drug repurposing: Primary screen for DAOY cells (AID 1347090); details: DAOY medulloblastoma viability, CellTiter-Glo luminescence, 48 h; series mostly up to 46 µM; note: nearly all actives have a fitted effect of over 55% in size
In short: (§1)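 Viability measured as metabolically active cells via CellTiter-Glo luminescence following 48 hours of compound exposure, 11-point dilutions in confirmatory testing. 500-1,000 cells/well plated 5 hours before dosing; controls were DMSO and 2.3 µM bortezomib.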

[5] = qHTS of pediatric cancer cell lines to identify multiple opportunities for drug repurposing: Primary screen for SJ-GBM2 cells (AID 1347091); details: SJ-GBM2 viability, CellTiter-Glo luminescence, 48 h; series mostly up to 46 µM
In short: as §1

[6] = qHTS of pediatric cancer cell lines to identify multiple opportunities for drug repurposing: Primary screen for A673 cells (AID 1347092); details: A673 Ewing sarcoma viability, CellTiter-Glo ATP luminescence, 48 h; series mostly up to 46 µM; note: nearly all actives have a fitted effect of over 45% in size
In short: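 A673 cells (500-1,000 cells/well) were treated 48 hours at 37 degrees C with compounds at 11-point (0.78 nM to 46 µM) or 8-point (0.59 nM to 46 µM) dilutions. Viability read by CellTiter-Glo luminescence; concentration-response curves fitted.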

[7] = qHTS of pediatric cancer cell lines to identify multiple opportunities for drug repurposing: Primary screen for SK-N-MC cells (AID 1347093); details: SK-N-MC viability, CellTiter-Glo luminescence, 48 h; series mostly up to 46 µM; note: potency is the fitted concentration of half-maximal effect
In short: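 Metabolically active cells were quantified by ATP-dependent luminescence (CellTiter-Glo, 15 min at room temperature) following 48 h treatment. Cells had been plated at 500-1,000 per well and settled for 5 h beforehand.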

[8] = qHTS of pediatric cancer cell lines to identify multiple opportunities for drug repurposing: Primary screen for BT-37 cells (AID 1347094); details: BT-37 viability, CellTiter-Glo luminescence, 48 h; series mostly up to 57.3 µM
In short: (§2)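 CRCs from 8- or 11-point titrations (lowest final 0.59 nM NPC, 0.78 nM MIPE). Cell viability: CellTiter-Glo after 48 h incubation, 15 min room-temperature development, luminescence imaging.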

[9] = qHTS of pediatric cancer cell lines to identify multiple opportunities for drug repurposing: Primary screen for NB-EBc1 cells (AID 1347095); details: NB-EBc1 neuroblastoma viability, CellTiter-Glo luminescence, 48 h; series mostly up to 46 µM
In short: as §2

[10] = qHTS of pediatric cancer cell lines to identify multiple opportunities for drug repurposing: Primary screen for U-2 OS cells (AID 1347096); details: U-2 OS viability, CellTiter-Glo luminescence, 48 h; series mostly up to 46 µM; note: nearly all actives have a fitted effect of over 50% in size
In short: (§3)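 Viability after 48 h compound treatment at 37C, 500-1,000 cells/well, read as ATP luminescence with CellTiter-Glo. Primary screens used 11-point (MIPE, 0.78 nM-46 µM) or 8-point (NPC, 0.59 nM-46 µM) final concentrations; follow-up screens used 11-point dilutions.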

[11] = qHTS of pediatric cancer cell lines to identify multiple opportunities for drug repurposing: Primary screen for Saos-2 cells (AID 1347097); details: Saos-2 viability, CellTiter-Glo ATP luminescence, 48 h; series mostly up to 46 µM; note: nearly all actives have a fitted effect of over 40% in size
In short: as §2

[12] = qHTS of pediatric cancer cell lines to identify multiple opportunities for drug repurposing: Primary screen for SK-N-SH cells (AID 1347098); details: SK-N-SH viability, CellTiter-Glo luminescence, 48 h; series mostly up to 57 µM;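 note: DMSO served as neutral control and bortezomib at 2.3 µM as positive control; nearly all actives have a fitted effect of over 65% in size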
In short: (§4)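 Cells (500-1,000/well) rested 5 h, then received compounds for 48 h; metabolically active cells were measured by CellTiter-Glo luminescence. Final concentrations spanned up to 46 µM (MIPE, 11-point) or 0.59 nM-46 µM (NPC, 8-point) in primary screens, 11-point in follow-ups.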

[13] = qHTS of pediatric cancer cell lines to identify multiple opportunities for drug repurposing: Primary screen for NB1643 cells (AID 1347099); details: NB1643 neuroblastoma viability, CellTiter-Glo luminescence, 48 h; series mostly up to 46 µM; note: nearly all actives have a fitted effect of over 50% in size
In short: as §2

[14] = qHTS of pediatric cancer cell lines to identify multiple opportunities for drug repurposing: Primary screen for LAN-5 cells (AID 1347100); details: LAN-5 neuroblastoma viability, CellTiter-Glo luminescence, 48 h; series mostly up to 46 µM
In short: as §3

[15] = qHTS of pediatric cancer cell lines to identify multiple opportunities for drug repurposing: Primary screen for BT-12 cells (AID 1347101); details: BT-12 viability, CellTiter-Glo luminescence, 48 h; series mostly up to 57.3 µM; note: nearly all actives have a fitted effect of over 25% in size
In short: as §4

[16] = qHTS of pediatric cancer cell lines to identify multiple opportunities for drug repurposing: Primary screen for Rh18 cells (AID 1347102); details: Rh18 rhabdomyosarcoma viability, CellTiter-Glo luminescence, 48 h; series mostly up to 46 µM; note: nearly all actives have a fitted effect of over 65% in size
In short: as §3

[17] = qHTS of pediatric cancer cell lines to identify multiple opportunities for drug repurposing: Primary screen for OHS-50 cells (AID 1347103); details: OHS-50 osteosarcoma viability, CellTiter-Glo luminescence, 48 h; series mostly up to 57.3 µM; note: nearly all actives have a fitted effect of over 40% in size
In short: as §4

[18] = qHTS of pediatric cancer cell lines to identify multiple opportunities for drug repurposing: Primary screen for RD cells (AID 1347104); details: RD rhabdomyosarcoma viability, CellTiter-Glo luminescence, 48 h; series mostly up to 46 µM; note: nearly all actives have a fitted effect of over 55% in size
In short: as §2

[19] = qHTS of pediatric cancer cell lines to identify multiple opportunities for drug repurposing: Primary screen for MG 63 (6-TG R) cells (AID 1347105); details: MG 63 (6-TG R) viability, CellTiter-Glo, 48 h; series mostly up to 46 µM; note: nearly all actives have a fitted effect of over 50% in size
In short: as §2

[20] = P-glycoprotein substrates identified in KB-3-1 adenocarcinoma cell line, qHTS therapeutic library screen (AID 1346986); details: KB-3-1 parental cells viability, CellTiter-Glo, 72 h; series mostly up to 44.5 µM; note: nearly all actives have a fitted effect of over 60% in size
In short: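 Viability by CellTiter-Glo after 72 h compound exposure at 37 degree C, 5% CO2. Cytotoxic call: curve class -1.1 to -2.4, maximum response >50%, AC50 < 10 uM, compared across KB-3-1 and P-gp-overexpressing KB-8-5-11.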

Structure (SMILES) | outcome [1] | outcome [2] | outcome [3] | outcome [4] | outcome [5] | outcome [6] | Potency [7] | outcome [8] | outcome [9] | outcome [10] | outcome [11] | outcome [12] | Potency [13] | outcome [14] | outcome [15] | outcome [16] | outcome [17] | outcome [18] | outcome [19] | outcome [20]
CC(C)CCCC(C)CCCC(C)CCCCC(C)CCCC(C)CCCC(C)C (stereo not drawn) | inactive | inactive | inactive | inactive | inactive | inactive | inactive | inactive | inactive | inactive | inactive | inactive | inactive | inactive | inactive | inactive | inactive | inactive | inactive | 
CC(=O)OCC(=O)[C@@]1(O)CC[C@H]2[C@@H]3CCC4=CC(=O)C=C[C@]4(C)[C@@]3(F)[C@@H](O)C[C@@]21C | inactive | inactive | inactive | inactive | inactive | inactive | inactive | inactive | inactive | inactive | inactive | inactive | inactive | inactive | inactive | inactive | inactive | inactive | inactive | 
CC(=O)NCc1c(I)c(NC(C)=O)c(I)c(C(=O)O)c1I | inactive | inactive | inactive | inactive | inactive | inactive | inactive | inactive | inactive | inactive | inactive | inactive | inactive | inactive | inactive | inactive | inactive | inactive | inactive | 
c1ccc2[nH]ccc2c1 | inactive | inactive | inactive | inactive | inactive | inactive | inactive | inactive | inactive | inactive | inactive | inactive | inactive | inactive | inactive | inactive |  | inactive | inactive | 
O=C(O)CCCc1ccccc1 | inactive |  | inactive | inactive | inactive | inactive | inactive | inactive | inactive | inactive | inactive | inactive | inactive | inactive | inactive | inactive | inactive | inactive | inactive | inactive
CCN(CC)S(=O)(=O)c1ccc(C(=O)O)cc1 | inactive | inactive | inactive | inactive | inactive | inactive | inactive | inactive | inactive | inactive | inactive | inactive | inactive | inactive | inactive | inactive | inactive | inactive | inactive | 
COc1ccc(Cc2cnc(N)nc2N)cc1OC | inactive | inactive | inactive | inactive | inactive | inactive | 7.5 µM (active) | inactive | inactive | inactive | inactive | inactive | inactive | inactive | inactive | inactive | inactive | inactive | inactive | 
CCCCCCCCCCCCCCCCCCO | inactive | inactive | inactive | inactive | inactive | inactive | inactive | inactive | inactive | inactive | inactive | inactive | inactive | inactive | inactive | inactive | inactive | inactive | inactive | 
CC(C)=CCC/C(C)=C/CO | inactive | inactive | inactive | inactive | inactive | inactive | inactive | inactive | inactive | inactive | inactive | inactive | inactive | inactive | inactive | inactive |  | inactive | inactive | 
CCCCCC(N)=O | inactive | inactive | inactive | inactive | inactive | inactive | inactive | inactive | inactive | inactive | inactive | inactive | inactive | inactive | inactive | inactive |  | inactive | inactive | 
Cc1cc(O)cc(C)c1Cl | inactive | inactive | inactive | inactive | inactive | inactive | inactive | inactive | inactive | inactive | inactive | inactive | inactive | inactive | inactive | inactive |  | inactive | inactive | 
O=c1[nH]c(=O)c2ccccc2o1 | inactive | inactive | inactive | inactive | inactive | inactive | inactive | inactive | inactive | inactive | inactive | inactive | inactive | inactive | inactive | inactive | inactive | inactive | inactive | 
NC(N)=NS(=O)(=O)c1ccc(N)cc1 | inactive | inactive | inactive | inactive | inactive | inactive | inactive | inactive | inactive | inactive | inactive | inactive | inactive | inactive | inactive | inactive | inactive | inactive | inactive | 
